# Results published in PubChem BioAssay.
# The source made the active and inactive calls. Unless noted, no rule for the calls is given here.
# Key:
# [1] = HepG2 liver cancer cell viability effects, profiling panel, resazurin fluorescence, 24 h, PK04 Diversity Set (AID 1172); settings: higher = more signal
# [2] = basal S. cerevisiae growth modulation, no modifier, primary screen, OD600, strain BY4716, 24 h, basal condition (AID 1173); settings: OD600, 24 h, higher = more signal, called active from +8 up or from −8 down
# [3] = MM1S myeloma cell viability, profiling panel, resazurin fluorescence, basal, 24 h, PK04 Diversity Set (AID 1174); settings: higher = more signal, called active from +8 up or from −8 down;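 also: MM1S multiple myeloma cell line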
# [4] = molecular target: Dihydroorotate dehydrogenase (quinone), mitochondrial (Plasmodium falciparum (isolate 3D7)) (UniProt Q08210); test: PfDHODH enzyme inhibitors, primary screen, biochemical, C-terminal His tag, absorbance 600 nm (AID 1175); settings: DCIP absorbance 600 nm, higher = more signal, called active from +8 up or from −8 down;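 also: recombinant parasite enzyme with a five histidine tag at its C terminus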
# [5] = P. aeruginosa biofilm formation inhibitors, primary screen, strain PAO1, LB-PBS medium, absorbance 600 nm (AID 1176); settings: P. aeruginosa PAO1 growth/biofilm, A600, 12 h; higher = more signal
# [6] = S. cerevisiae RM11-1a growth modifiers, primary screen, strain RM11-1a, OD600, basal, 24 h (AID 1177); settings: OD600, 24 h, higher = more signal, called active from +8 up or from −8 down;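 also: cultures grown under basal conditions with no added stressor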
# [7] = E. coli acrAB mutant growth effects, primary screen, E. coli filamentation inducers, strain DRC39, OD650, 24 h (AID 1178); settings: higher = more signal, called active from +8 up or from −8 down;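 also: growth measured as culture turbidity by optical density at 650 nm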
# [8] = E. coli acrAB mutant growth effects, primary screen, E. coli filamentation inducers, strain DRC39, OD650, 48 h (AID 1179);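 also: screen aims at cell division blockers that make cells filament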; settings: E. coli DRC39 delta-acrAB growth, higher = more signal, called active from +8 up or from −8 down
# [9] = RPMI8226 myeloma cell viability, profiling panel, resazurin fluorescence, basal, 24 h, PK04 Diversity Set (AID 1180); settings: higher = more signal;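 also: RPMI8826 multiple myeloma cell line at 5000 cells per well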
# [10] = molecular target: E3 ubiquitin-protein ligase XIAP (Homo sapiens) (UniProt P98170); test: XIAP binders, primary screen, biophysical, small-molecule microarray, fluorescence 635 nm (AID 1181); settings: small-molecule microarray binding, higher = more signal;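 also: score merges 667 nm emission and signal to noise over triplicate slides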
# [11] = system: XIP peptide (Xip251-270) binding; test: small-molecule binders of XIP peptide, primary screen, biochemical, small-molecule microarray, fluorescence 635/667 nm, 0.1 µg/mL protein (AID 1182); settings: fluorescent protein binding, 635 nm, higher = more signal, called active from +8 up or from −8 down
# XIP peptide (Xip251-270) = test: small-molecule binders of XIP peptide, primary screen, biochemical, small-molecule microarray, fluorescence 635/667 nm, 0.5 µg/mL protein (AID 1183); settings: small-molecule microarray binding, fluorescence 635 nm; higher = more signal
# [12] = Plasmodium falciparum growth inhibition, primary screen, strain 3D7, DAPI fluorescence, 100 nL (AID 1184);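 also: parasites grown inside human red blood cells in medium with human serum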; settings: P. falciparum 3D7 growth, 3 d, higher = more signal
# [13] = molecular target: Homeobox protein Hox-A13 (Mus musculus) (UniProt Q62424); test: inhibitors of HoxA13-DNA binding, primary screen, biochemical, fluorescence polarization, labeled oligonucleotide (AID 1185); settings: 15 min, higher = more signal, called active from +8 up or from −8 down
# [14] = inhibitors of hydroxyurea-induced Chk1 phosphorylation, primary screen, imaging, HeLa, phospho-Chk1 antibody, percent positive cells (AID 1186); settings: hydroxyurea-induced phospho-Chk1 immunofluorescence imaging, higher = more signal
# [15] = inhibitors of hydroxyurea-induced Chk1 phosphorylation, primary screen, imaging, HeLa, phospho-Chk1 nuclear intensity (AID 1187); settings: hydroxyurea-induced phospho-Chk1 immunofluorescence imaging, higher = more signal
# Chain of Dihydroorotate dehydrogenase (quinone), mitochondrial (Plasmodium falciparum (isolate 3D7)) (Q08210 whole entry, looked up): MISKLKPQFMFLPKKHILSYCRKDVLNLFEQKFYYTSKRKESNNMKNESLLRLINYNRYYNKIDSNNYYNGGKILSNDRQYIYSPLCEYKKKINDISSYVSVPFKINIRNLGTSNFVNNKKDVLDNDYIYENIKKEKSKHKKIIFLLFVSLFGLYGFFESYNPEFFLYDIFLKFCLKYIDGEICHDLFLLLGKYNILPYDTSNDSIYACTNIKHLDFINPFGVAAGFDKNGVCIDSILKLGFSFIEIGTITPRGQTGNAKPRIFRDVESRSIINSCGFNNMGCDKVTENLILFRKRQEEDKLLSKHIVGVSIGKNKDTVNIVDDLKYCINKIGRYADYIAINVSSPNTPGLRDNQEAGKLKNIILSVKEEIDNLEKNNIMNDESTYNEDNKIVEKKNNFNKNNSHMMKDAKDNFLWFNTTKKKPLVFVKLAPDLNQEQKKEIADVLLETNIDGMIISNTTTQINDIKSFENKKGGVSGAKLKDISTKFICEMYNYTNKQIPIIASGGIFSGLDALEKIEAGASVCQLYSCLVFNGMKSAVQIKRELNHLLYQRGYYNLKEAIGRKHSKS
# Chain of Homeobox protein Hox-A13 (Mus musculus) (Q62424 whole entry, looked up): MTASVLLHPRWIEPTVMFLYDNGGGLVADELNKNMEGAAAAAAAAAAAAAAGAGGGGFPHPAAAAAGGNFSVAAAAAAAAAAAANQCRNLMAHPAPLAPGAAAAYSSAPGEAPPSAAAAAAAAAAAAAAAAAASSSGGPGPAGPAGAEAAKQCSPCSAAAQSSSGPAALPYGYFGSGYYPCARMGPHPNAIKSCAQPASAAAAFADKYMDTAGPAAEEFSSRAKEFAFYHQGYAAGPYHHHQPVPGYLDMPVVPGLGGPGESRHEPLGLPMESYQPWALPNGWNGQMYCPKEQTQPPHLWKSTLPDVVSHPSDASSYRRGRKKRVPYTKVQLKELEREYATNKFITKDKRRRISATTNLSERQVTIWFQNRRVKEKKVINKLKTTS
# Chain of E3 ubiquitin-protein ligase XIAP (Homo sapiens) (P98170 whole entry, looked up): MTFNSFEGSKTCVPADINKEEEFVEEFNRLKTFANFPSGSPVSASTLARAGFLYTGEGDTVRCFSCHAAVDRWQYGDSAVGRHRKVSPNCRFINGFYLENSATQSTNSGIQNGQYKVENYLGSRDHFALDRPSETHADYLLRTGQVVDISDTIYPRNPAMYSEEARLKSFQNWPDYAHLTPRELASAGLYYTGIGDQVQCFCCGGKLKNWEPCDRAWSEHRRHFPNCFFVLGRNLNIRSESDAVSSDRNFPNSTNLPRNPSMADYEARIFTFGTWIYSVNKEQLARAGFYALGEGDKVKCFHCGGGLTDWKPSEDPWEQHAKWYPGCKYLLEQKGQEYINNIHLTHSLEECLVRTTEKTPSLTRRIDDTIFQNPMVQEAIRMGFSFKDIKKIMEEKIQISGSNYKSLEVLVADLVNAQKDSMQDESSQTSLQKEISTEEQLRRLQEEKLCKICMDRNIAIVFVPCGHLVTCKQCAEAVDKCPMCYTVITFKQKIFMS
Structure (SMILES),z-score [1],z-score [2],z-score [3],composite z-score [4],z-score [5],z-score [6],z-score [7],z-score [8],z-score [9],composite z-score [10],composite z-score [11],composite z-score (XIP peptide (Xip251-270)),z-score [12],z-score [13],z-score [14],z-score [15]
COCCOC(=O)N1C(=O)[C@@]2(c3cc(C#CCCO)ccc31)[C@H](C(=O)Nc1nc3ccccc3s1)[C@H]1C(=O)O[C@H](c3ccccc3)[C@H](c3ccccc3)N1[C@@H]2c1ccc(OCCO)cc1,1.04,1.96 (inactive),-0.922 (inactive),-0.944 (inactive),2.84 (inactive),2.33 (inactive),0.348 (inactive),0.215 (inactive),-1.66,0.154,0.886 (inactive),0.744,-1.12,0.518 (inactive),-0.502 (inactive),-0.558 (inactive)
C=C/C=C/[C@H]1C(=C)CN([C@@H](Cc2ccccc2)C(=O)OC)[C@@H]1[C@H](O)Cc1ccccc1,0.28,-1.91 (inactive),0.883 (inactive),-1.09 (inactive),0.531 (inactive),-0.609 (inactive),0.701 (inactive),0.595 (inactive),0.73,0.643,-0.245 (inactive),0.497,-1.2,-1.43 (inactive),-0.0246 (inactive),-0.368 (inactive)
C=CCN(Cc1ccccc1)C(=O)C(c1cccs1)N(CCOCCO)C(=O)/C=C\C(=O)O (centres undefined),-0.393,-1.1 (inactive),0.666 (inactive),-1.37 (inactive),0.661 (inactive),-0.947 (inactive),0.441 (inactive),1.05 (inactive),0.463,0.223,-0.467 (inactive),-0.573,-0.205,-1.25 (inactive),-1.41 (inactive),-0.806 (inactive)
COc1ccc(CCNC(=O)[C@@]2(Sc3ccc(C)cc3)CC(=O)N(C3CCCCC3)[C@@H]2c2ccc(CO)cc2I)cc1,0.594,0.0658 (inactive),0.175 (inactive),0.43 (inactive),1.34 (inactive),-0.382 (inactive),0.258 (inactive),0.238 (inactive),-1.2,-0.276,0.0537 (inactive),0.753,-2.12,-1.88 (inactive),0.431 (inactive),1.23 (inactive)
CCCN1C(=O)[C@]2(CCS(=O)(=O)c3ccccc3)N=C(c3ccc(OCCCO)cc3)O[C@@H]2c2ccccc21,-0.264,-0.443 (inactive),-0.278 (inactive),0.507 (inactive),0.0279 (inactive),0.492 (inactive),1.82 (inactive),0.544 (inactive),-0.967,-0.0773,-0.0893 (inactive),0.11,-2.6,-5.36 (inactive),-0.701 (inactive),-0.918 (inactive)
C=C(C)C1C(=C)CN([C@H](CO)c2ccccc2)C1=O (some centres undefined),1.04,-2.16 (inactive),0.267 (inactive),-0.232 (inactive),-0.611 (inactive),0.229 (inactive),0.692 (inactive),-0.829 (inactive),-0.403,-0.11,-0.389 (inactive),-0.149,-0.977,-2.61 (inactive),-0.347 (inactive),-0.339 (inactive)
C=CCOC(=O)[C@H]1[C@@H]2C(=O)O[C@@H](c3ccccc3)[C@@H](c3ccccc3)N2[C@@H](c2ccc(OCCOC(=O)[C@H]3C[C@H]4C(=O)N[C@@H](CC(C)C)C(=O)N4[C@H]3c3ccc(O)cc3)cc2)[C@]12C(=O)Nc1ccc(I)cc12,-0.598,-0.838 (inactive),-0.491 (inactive),-1.72 (inactive),0.379 (inactive),0.919 (inactive),-0.267 (inactive),0.276 (inactive),-0.385,0.109,0.626 (inactive),0.75,-0.061,6.65 (inactive),0.293 (inactive),0.198 (inactive)
C=CCN1C(=O)[C@]2(O[C@H](CCO)[C@@H]([Si](C)(C)c3ccc(OC)cc3)[C@@H]2C)c2cc(N3CCCCC3=O)ccc21,-3.6,1.22 (inactive),-5.89 (inactive),-1.45 (inactive),-0.577 (inactive),2.97 (inactive),0.575 (inactive),-0.648 (inactive),-6.02,-0.258,0.238 (inactive),0.732,-2.66,-6.28 (inactive),-0.147 (inactive),-0.56 (inactive)
COc1ccc(C#Cc2ccc3c(c2)[C@]2(C(=O)N3)[C@H](c3ccccc3OCCO)N3[C@H](c4ccccc4)[C@H](c4ccccc4)OC(=O)[C@H]3[C@@H]2C(=O)O)cc1,1.86,1.75 (inactive),-3.05 (inactive),-24.8 (active),2.76 (inactive),3.13 (inactive),1.06 (inactive),0.047 (inactive),-6.75,0.284,2.03 (inactive),0.695,-1.27,-4.32 (inactive),-0.331 (inactive),-0.416 (inactive)
